The structures appear in SMILES notation. Values joined by “and” are separate entries in the source; they are usually repeats but may differ in a detail not shown here. Equal values may be shown once. Hit rate of the full screen: of about 160,000 compounds, about 310 (0.19%) were called active. Shown is part of a subset that was picked to be rich in actives. Values without a mark were called inactive. Rule as the data show it: active = inhibition above about 30%; inactive = the rest.

The target of this experiment is 14-3-3 protein gamma (Homo sapiens) (UniProt P61981). As to the kind of experiment: modulators of 14-3-3 gamma protein binding, primary screen, biochemical, fluorescence polarization (AID 422).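 Also: 0% = protein plus tracer without compound and 100% = blank with tracer alone.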 The following applies: FP, 14-3-3gamma / TMR-pS259-Raf peptide binding; at 40 µM; active compounds read high.
Chain of 14-3-3 protein gamma (Homo sapiens) (P61981 whole entry, looked up): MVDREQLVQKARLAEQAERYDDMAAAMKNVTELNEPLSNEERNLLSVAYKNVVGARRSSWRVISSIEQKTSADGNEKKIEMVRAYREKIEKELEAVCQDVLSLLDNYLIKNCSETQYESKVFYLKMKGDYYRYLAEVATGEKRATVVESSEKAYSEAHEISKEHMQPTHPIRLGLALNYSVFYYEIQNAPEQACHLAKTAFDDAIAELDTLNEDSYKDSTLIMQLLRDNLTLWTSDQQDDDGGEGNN
Consider `O=C(Nc1ccccc1C(F)(F)F)c1ccc(SC2CCCCC2)c([N+](=O)[O-])c1`, for which the inhibition was -3.43%.
As for `CCC(C)Nc1ncnc2c1cnn2-c1cccc(C)c1` (stereo unspecified), the inhibition is 2.9%.
The result for `CC(C)CCOC(=O)c1c2c(n3ccccc13)C(=O)c1ccccc1C2=O` reads 34.6% (active).
As to `CCCCCc1ccc(S(=O)(=O)Nc2cnc3ccccc3c2)cc1`, the inhibition is 0.52%.
Turning to `COc1cc2c(=O)n(CC3CCCO3)c(=O)n(CC(=O)c3ccc(Br)cc3)c2cc1OC` (stereo unspecified), the inhibition is -0.78%.
The result for `COc1cc2c(cc1OC)C(COc1ccc3c(C)cc(=O)oc3c1)N(C(=O)c1cc(C)cc(C)c1)CC2` (stereo unspecified) reads -4.93%; that for `O=C(NCCn1cc(SCc2cccc(F)c2)c2ccccc21)c1ccccc1F`, 0.8%; that for `COc1ccc(C2=NN(c3ccccc3)C(c3ccc(F)cc3)C2)cc1` (stereo unspecified), -10.6%.
`CCCCc1nc(N)c(C#N)c(-c2ccccc2Cl)c1CCC`: the inhibition was -5.82%.
For `Cc1ccc2nc(-c3cc(NC(=O)c4cc(Cl)ccc4[N+](=O)[O-])ccc3Cl)oc2c1`, the inhibition was -15.8%.
The result for `CN1CCc2c(n(-c3ccccc3)c3ccccc23)C1=O` reads -14.8%.
For the molecule `Cc1ccc(Cl)cc1N1C(=O)C(N2C(=O)c3ccc([N+](=O)[O-])cc3C2=O)C1c1cccc(F)c1` (stereo unspecified), the inhibition is -4.78%.
The result for `O=C(Nc1cccc2cccnc12)c1cccc(N2C(=O)CCC2=O)c1` reads 2.56%; that for `COc1ccc(CSc2n[nH]c(C)n2)cc1Cl`, -0.37%.
The result for `CSc1nnc2c(n1)OC(c1ccccc1Cl)Nc1ccccc1-2` (stereo unspecified) reads 31.9% (active).
In the case of `Cc1c(-c2nc3ccccc3c(=O)[nH]2)sc2nc(-c3ccccc3)nc(N)c12`, the inhibition is -34.5%.
Turning to `Cc1cccc(-n2ncc3c(N4CCc5ccccc54)ncnc32)c1`, the inhibition is -10.6% and 1.75%.
In the case of `CCN1C(=O)c2cccc3c(S(=O)(=O)NC4CC(C)(C)NC(C)(C)C4)ccc1c23`, the inhibition is -11.1%.
For the molecule `COc1ccc(C2Nc3ccccc3NC3=C2C(=O)CC(c2cccc([N+](=O)[O-])c2)C3)cc1` (stereo unspecified), the inhibition was 0.48%.
As for `O=C(Nc1nc(-c2cccs2)cs1)c1ccc(S(=O)(=O)N2CCc3ccccc3C2)cc1`, the figure is -43.5%; as for `COc1ccc(CCNC(=O)c2cc(Cl)ccc2OC)cc1`, -6.62%.
Turning to `COc1ccc(C)cc1NC(=O)C1(S(=O)(=O)c2ccc(Cl)cc2)CC1`, the inhibition was -7.62%.
Take `O=C(O)c1ccccc1C(=O)Nc1cccc2cccnc12`: the inhibition is 52.6% (active).
The result for `COc1ccc(NC(=O)c2cc([N+](=O)[O-])ccc2Cl)cc1OC` reads -12.3%; that for `COc1ccc(NC(=O)Nc2cccc3cccnc23)cc1`, -2.7%.
The result for `Cc1ccc(-c2csc(Nc3ccccc3)n2)c(C)c1` reads -4.17%; that for `Cn1c(SCc2ccccc2Br)nnc1-c1ccc([N+](=O)[O-])cc1`, -3.43%; that for `O=C(Nc1ccc(-c2nnc(-c3ccccc3)o2)cc1)c1ccc(Br)o1`, 116% (active).
For `Cc1c(Cl)cccc1NC(=O)c1cc(S(=O)(=O)N2CCC(C)CC2)ccc1F`, the inhibition is -5.5%.
As for `O=C(CC1Sc2ccccc2NC1=O)NCCCSC1CCCCC1` (stereo unspecified), the inhibition is 5.8%.
As to `CCOc1ccc(N=Cc2c(O)c(C(=O)Nc3ccccc3C)cc3ccccc23)cc1`, the inhibition was 79.8% (active).
The result for `CCC(=O)N1CCc2cc(OC)c(OC)cc2C1COc1cccc(C(F)(F)F)c1` (stereo unspecified) reads -6%.
As for `O=S(=O)(Nc1ccccn1)c1ccccc1`, the inhibition is -1.79%.
In the case of `O=c1oc2ccc(Cl)cc2cc1-c1cn2cc(Cl)cc(Cl)c2n1`, the inhibition is -12.1%.
Regarding `CC(C)(C)c1ccc(C2SCC(=O)N2c2ccccc2F)cc1` (stereo unspecified), the inhibition is -3.17%.
The result for `O=C1c2cccc3cccc(c23)C(=O)N1c1cccc(O)c1` reads -4.23%; that for `O=C(Nc1ccc(-c2nc3ccc(NC(=O)c4ccc(Br)o4)cc3[nH]2)cc1)c1ccc(Br)o1`, -23.6%; that for `COc1cc2ccccc2cc1C(=O)Nc1nc(-c2c(OC)ccc3ccccc23)cs1`, -0.5%.
As for `COC(=O)c1ccc(NC(=O)c2ccco2)cc1`, the figure is -6.08%; as for `COc1ccc(C2C(C(=O)c3cccs3)=C(O)C(=O)N2CCN(C)C)cc1` (stereo unspecified), 11.4%.
Take `CCCCNC(=O)C1CCC(=O)N1CCc1ccccc1` (stereo unspecified): the inhibition is -1.84%.
The result for `Cc1c(Cl)cccc1N1C(=O)C2C3c4ccccc4C(c4ccccc43)C2C1=O` (stereo unspecified) reads 1.55%; that for `COc1cc(C2Nc3ccccc3NC3=C2C(=O)CC(c2ccccc2Cl)C3)cc(Cl)c1O` (stereo unspecified), -12.8%.
As for `Cc1cc2c3c(ccc(N)c3n1)C(=O)c1ccccc1-2`, the inhibition is 127% (active).
As to `S=c1[nH]nc(-c2cccs2)n1Cc1ccc2c(c1)OCO2`, the inhibition is -5.66%.
The result for `CC(C)CN(CC(C)C)S(=O)(=O)c1ccc(Br)cc1` reads -5.87%; that for `CCSCCOC(=O)C1=C(C)NC(=O)NC1c1ccc(OC)cc1` (stereo unspecified), -1.92%; that for `C=C(C)Cn1c(-c2ccc(N(C)C)cc2)nc2ccccc21`, -2.28%.
In the case of `CC1CC(C)CN(CCCNC(=O)C2c3ccccc3C(=O)N(C)C2c2cccs2)C1` (stereo unspecified), the inhibition was 4.52%.
The result for `COc1ccc(N=Cc2c(O)[nH]c3ccccc23)cc1OC` reads -6.05%.
As for `CC(C)(c1ccc(NC(=O)C(F)(F)F)cc1)c1ccc(NC(=O)C(F)(F)F)cc1`, the figure is -13.8%; as for `COc1ccc2cc(-c3nnc(Nc4ccccc4F)s3)c(=O)oc2c1`, -11.4%.
The result for `COc1ccc(-c2nc(CS(=O)CC(=O)N3CCc4ccccc4C3)c(C)o2)cc1` (stereo unspecified) reads -4.26%; that for `CSc1nc(OCC(=O)c2ccccc2)c2c3c(sc2n1)CCCC3`, 4.08%; that for `COc1ccc(NC(=O)CSc2nc3nc(C)cc(C)n3n2)c(OC)c1`, -15.5%.
With `COc1ccc(C2C3=C(CCCC3=O)OC3=C2C(=O)CCC3)cc1`, the inhibition was 0.11%.
On to `CCNc1cc(Nc2ccccc2)c2c3c(onc13)-c1ccccc1C2=O`, for which the inhibition was -69.4%.
For the molecule `COc1cc([N+](=O)[O-])ccc1NC(=O)C1CC(=O)NC(=Nc2ccc(C)cc2)S1` (stereo unspecified), the inhibition was 1.95%.
With `CC(=O)OCC#CCSc1nc2ccccc2o1`, the inhibition is -1.9%.
As for `CCSCCSc1nc(C)cc(C)n1`, the figure is -17.9%; as for `O=C(NC1CCCCCCCCCCC1)c1cnc2n(c1=O)CCS2`, -1.96%; as for `Cc1ccc2nc3c(nc2c1)C(=O)c1ccccc1C3=O`, -16.2%.
The result for `O=C(Nc1c2c(nn1-c1ccc(F)cc1)CSC2)c1cccc(F)c1` reads -4.31%.
Turning to `CCCOc1ccccc1C1NC(=O)NC(C)=C1C(=O)OCC1CCCO1` (stereo unspecified), the inhibition is 3.08%.
As for `CCCC(=O)N(c1ccc2oc(C)c(C(=O)OC)c2c1)S(=O)(=O)c1cc([N+](=O)[O-])ccc1C`, the inhibition was -23.1%.
As for `COc1cccc(C=Nc2cccc(C(=O)Nc3cccc4ccccc34)c2)c1O`, the figure is 2.57%; as for `COC(=O)C1=C(C)N=C2SC(C)C(=O)N2C1c1ccc(C)cc1` (stereo unspecified), -10.9%; as for `Cc1cccc2cc(C#N)c(N3CCCC3)nc12`, -5.89%.
As for `CC1CCN(S(=O)(=O)c2ccc3ncn(CC(=O)N4CCN(Cc5ccccc5)CC4)c(=O)c3c2)CC1`, the figure is 1.95%.
As for `CC(C)(C)c1ccc(C(=O)NCc2n[nH]c(=S)n2-c2cccc(C(F)(F)F)c2)cc1`, the figure is 4.88%; as for `CC1CN(C)C(C)CC1OC(=O)c1ccco1` (stereo unspecified), 34.5% (active).
As to `Cc1cc2c(c(=O)[nH]1)C(=O)NC2=O`, the inhibition is -1.31%.
Take `O=C(c1ccco1)N1CCN(c2cccc(Cl)c2)CC1`: the inhibition is -9.3%.
The result for `CCOc1ccc(C2Nc3ccccc3-c3nnc(SC)nc3O2)cc1C` (stereo unspecified) reads -68.8%; that for `O=C(Nc1cccc(-c2nc3ccccc3s2)c1)c1cccnc1Cl`, -17.9%; that for `O=C(CCCOc1ccc(Br)cc1)Nc1ncc(Cc2ccc(F)cc2)s1`, -2.12%.
For `Fc1ccc(Nc2nc(NCc3ccccc3)c3ccccc3n2)cc1`, the inhibition was -3.64%.
The result for `Cc1ccc(NC(=O)c2cccc(Oc3ccc(C#N)cc3)c2)cc1` reads -12%; that for `O=C(C1CCC(Cn2c(=O)[nH]c3ccccc3c2=O)CC1)N1CCN(Cc2ccccc2)CC1` (stereo unspecified), -3.1%; that for `O=C1NCCCC1C(=O)NC1CCCCC1` (stereo unspecified), -10.1%.
The result for `CCN1C(=O)c2cccc3c(N)ccc1c23` reads 5.38%; that for `CCOC(=O)C1CCN(S(=O)(=O)c2ccc(I)cc2)CC1`, -2.44%; that for `COc1ccc(-n2ncc3c(N4CCCc5ccccc54)ncnc32)cc1`, 43.9% (active).
As for `Cc1ccc(CNC(=O)CN2CCN(Cc3ccc(Cl)cc3)C2=O)cc1`, the figure is -3.75%; as for `CCc1ccc(OCCSc2nc3ccccc3c(=O)[nH]2)cc1`, -1.81%; as for `Cc1cc(NCCN2CCCCCC2)n2c(nc3ccccc32)c1C#N`, -60.5%.
For the molecule `COc1cc(NS(=O)(=O)c2c(C)n[nH]c2C)cc(OC)c1`, the inhibition is -0.99%.
As for `CCC(C(=O)Nc1c2c(nn1-c1ccc([N+](=O)[O-])cc1)CSC2)c1ccccc1` (stereo unspecified), the inhibition is -13.7%.
The result for `COc1ccc(-n2ncc3c(N4CCc5ccccc54)ncnc32)cc1` reads -7.74%; that for `Cc1[nH]c2ccccc2c1C(=O)CSc1nc2ccccc2s1`, -9.51%; that for `O=C(NCCc1ccccc1)C1Cc2ccccc2CN1S(=O)(=O)c1cccs1` (stereo unspecified), -6.94%.

(Values after PubChem BioAssay AID422 (Emory University Molecular Libraries Screening Center, 2006).)
